Assay results taken from PubChem BioAssay (NCATS).
Inconclusive results are not listed. The source made the active and inactive calls. Calls come from the whole dose curve; as a rule, active = well fitted inhibition curve with a large enough effect; inconclusive = small, poorly fitted or top-dose-only effect; inactive = no such curve, though single readings can be large or run the other way.

target: Cytochrome P450 3A4 (Homo sapiens) (UniProt P08684); assay: qHTS Assay for Inhibitors and Substrates of Cytochrome P450 3A4 (AID 884); details: recombinant CYP3A4, Luciferin-PPXE luminescence; series mostly up to 57.1 µM; activity change, negative = inhibition: at the top concentration; note: nearly all actives have a fitted effect of over 50% in size
Method in brief: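 20 nM human CYP3A4 with 25 uM Luciferin-PPXE (at KM) in 200 mM KPO4, preincubated 10 min with compound; NADPH regeneration started a 60 min RT reaction. Luciferin detected by luminescence, normalized to 57 uM ketoconazole as full inhibition.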
% is set by controls: 0 for no effect and ±100 for the full control effect.

Chain of Cytochrome P450 3A4 (Homo sapiens) (P08684 whole entry, looked up): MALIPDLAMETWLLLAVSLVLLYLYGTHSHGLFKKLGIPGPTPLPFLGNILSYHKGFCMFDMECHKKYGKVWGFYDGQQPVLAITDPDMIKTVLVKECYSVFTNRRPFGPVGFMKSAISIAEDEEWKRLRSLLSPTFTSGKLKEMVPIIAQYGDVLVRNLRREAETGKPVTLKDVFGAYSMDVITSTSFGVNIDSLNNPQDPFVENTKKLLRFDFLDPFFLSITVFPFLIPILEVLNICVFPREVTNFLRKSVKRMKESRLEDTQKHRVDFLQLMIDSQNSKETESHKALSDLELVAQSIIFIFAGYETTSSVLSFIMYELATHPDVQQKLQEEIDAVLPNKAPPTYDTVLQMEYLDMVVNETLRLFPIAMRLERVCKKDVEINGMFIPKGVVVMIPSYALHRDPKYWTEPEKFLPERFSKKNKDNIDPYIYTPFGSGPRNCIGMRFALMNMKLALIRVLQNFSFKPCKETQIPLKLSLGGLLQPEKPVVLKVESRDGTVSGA

Activity change, negative = inhibition, inactive:
Cc1csc(B(O)O)c1 -26.3%, OB(O)c1cc2ccccc2s1 -8.26%, O=C(O)c1ccc(NS(=O)(=O)c2ccsc2C(=O)O)c(O)c1 -12.7%, COC(=O)[C@@H]1C[C@@]2(O)[C@@H](O)[C@@H](O)[C@@H](O)C[C@H]2N1Cc1ccc(C(F)(F)F)cc1 -34.5%, OB(O)c1ccc(B(O)O)cc1 -24.2%, O=C(O)c1cc(C(F)(F)F)nc2ccccc12 -23.6%, Cc1cc(C(=O)O)sc1C(N)C(=O)O (configuration not stated) -25.7%, NC(=O)NCc1ccccc1 -3.44%, N=C(N)c1ccc(N2CCN(C3CCN(CC(=O)O)CC3)CC2)cc1 -7.22%, Cn1c(=O)c(C(=O)COC(=O)c2cc(C(F)(F)F)nc3ccccc23)c(N)n(Cc2ccccc2)c1=O 2.97%, CCCN1[C@H](C(=O)OC)C[C@@]2(O)[C@@H](O)[C@@H](O)[C@@H](O)C[C@@H]12 -12.3%, CC(C)Cn1c(N)c(C(=O)COC(=O)c2cc(C(F)(F)F)nc3ccccc23)c(=O)n(C)c1=O -9.49%, COC(=O)[C@@H]1C[C@@]2(O)[C@H](O)[C@H](O)[C@H](O)C[C@H]2N1Cc1ccc(C)s1 -19.8%, CCCCCCCCCCCCCCCCCC(=O)NCCc1ccc(O)c(O)c1 -12.8%, N#Cc1ccc(C23CC4(C2)[C@H](CN(Cc2ccc(C(F)(F)F)cc2)[C@@H]4c2ccccc2)C3c2ccc(C(F)(F)F)cc2)cc1 (some centres not stated) -26.7%, COC(=O)c1ccc(C23CC4(C2)[C@H](CN(Cc2ccc(-c5ccccc5)cc2)[C@@H]4c2ccccc2)C3c2ccc(Cl)nc2)cc1 (some centres not stated) -20.2%, COC(=O)CC1Oc2cc3oc4c(c3cc2O1)C(=O)CC(C)(C)C4 (configuration not stated) 16.3%
